ELG1 DNA repair – inhibitors of ELG1-dependent DNA repair in HEK293T cells; HEK293T ELG1-luciferase reporter, luminescence, 16 h; DNA damage induced by 5-fluorouridine; 2.3% of 330,000 active; Potency, µM (titrated, usually from 46.1 µM), inactives show at the highest dose activity change, negative = inhibition, usual class: inhibitors; AID 504467; note: % is set by controls: 0 for no effect and ±100 for the full control effect; nearly all actives have a fitted effect of over 55% in size
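HEK293T cells expressing luciferase-tagged ELG1 (2,000/well) received 5-Fluorouridine plus compound or DMSO for 16 hr at 37 °C. Luciferase was read by ONE-Glo luminescence after 30 min at room temperature.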
NPC1 prom act – activates the NPC1 promoter | Huh7 NPC1 promoter luciferase reporter, 24 h | Potency, µM (highest dose often 9.22 µM), for the others: top-dose activation, usual class: activators | 2.4% of 320,000 active; note: % of control where 0% means no effect; nearly all actives have a fitted effect of over 60% in size
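Luciferase expression driven by the NPC1 promoter was measured in stably transfected Huh7 cells after a 24 h compound incubation, using a luciferase reagent and a luminescence read.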
ELG1 genotox – induces genotoxicity in HEK293T cells with luciferase-tagged ELG1. HEK293T ELG1-luciferase reporter, luminescence, 16 h. Potency, µM (highest dose often 46 µM), inactives show top-dose activity change, positive = activation, most hits filed as activators. 1.3% of 330,000 active; note: % of control where 0% means no effect; nearly all actives have a fitted effect of over 60% in size
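Step 1: seed 2,000 HEK293T ELG1-luciferase cells per well. Step 2: add compound or DMSO, incubate 16 hr at 37 °C. Step 3: ONE-Glo, 30 min at room temperature, read luminescence.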
SMN2 splice up – SMN2 splice variant enhancement; HEK293 SMN2-luciferase splicing reporter, luminescence, 30-36 h; Potency, µM (series often up to 46.1 µM), for the others: at the highest dose activity change, positive = activation, actives largely listed as activators; 2.8% of 210,000 active; AID 1458; note: % of control where 0% means no effect; nearly all actives have a fitted effect of over 55% in size
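HEK293 cells carry an SMN2 […]–luciferase reporter in which exon 7 inclusion puts luciferase in frame. Cells were plated 10-12 h before compound addition, then incubated 30-36 h at 37C. ONE-Glo luminescence was read; sodium butyrate at 4.5 mM final served as control.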
Rab9 promoter act – activates the Rab9 promoter | Huh7 Rab9 promoter-luciferase reporter, luminescence, 24 h | Potency, µM (doses to about 9.22 µM), without a hit: top-dose activation, negative = inhibition, actives largely listed as activators | 2.8% of 320,000 active; note: % of control where 0% means no effect; nearly all actives have a fitted effect of over 60% in size
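Quantitative HTS format; Huh7 Rab9-luciferase reporter cells (1500/well) receive compound 2 h post-plating, incubate 24 h at 37 °C, then get luciferase reagent for 10 min before luminescence reading.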
FLuc modulator – inhibits or activates purified firefly luciferase, miR-21 counter-screen | 6.9% of 360,000 active | purified FLuc, Km substrates, luminescence inhibition | P08659 | Potency, µM (highest dose often 57.5 µM), for the others: at the top dose activity change, negative = inhibition, most hits filed as inhibitors;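 note: plate controls were vehicle for no effect and reference inhibitor for full effect; nearly all actives have a fitted effect of over 55% in size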
Target sequence (P08659 whole entry, looked up): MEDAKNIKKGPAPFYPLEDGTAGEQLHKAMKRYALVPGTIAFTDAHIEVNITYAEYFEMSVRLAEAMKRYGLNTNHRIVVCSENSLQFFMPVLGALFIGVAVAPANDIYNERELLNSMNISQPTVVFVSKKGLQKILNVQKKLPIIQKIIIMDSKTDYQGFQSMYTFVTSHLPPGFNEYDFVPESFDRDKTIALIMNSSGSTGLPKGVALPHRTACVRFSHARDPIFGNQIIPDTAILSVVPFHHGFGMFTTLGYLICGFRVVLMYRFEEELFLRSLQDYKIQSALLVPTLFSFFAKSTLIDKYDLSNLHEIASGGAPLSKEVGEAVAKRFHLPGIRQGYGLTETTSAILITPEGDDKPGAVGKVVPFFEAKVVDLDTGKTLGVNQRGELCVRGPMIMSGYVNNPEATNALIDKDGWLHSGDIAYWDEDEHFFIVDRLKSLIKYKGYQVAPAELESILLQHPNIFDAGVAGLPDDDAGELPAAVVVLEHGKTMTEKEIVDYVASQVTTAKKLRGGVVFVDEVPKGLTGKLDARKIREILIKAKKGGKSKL
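Biochemical qHTS of compounds, final roughly 60 µM downward over six points, against 10 nM purified firefly luciferase using Km concentrations of substrates (10 uM D-luciferin, 10 uM ATP) in Tris acetate pH 7.5 buffer; luminescence output.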
Active calls of the source: *; u = inconclusive; x = no result shown; ! = repeats disagree; [ ] = remark or other dose. The list is not random: actives were taken first. Their share in the collection is about 9.2%. Calls come from the whole dose curve; as a rule, active = well fitted curve in the direction sought with a large enough effect; inconclusive = small, poorly fitted or top-dose-only effect, or another doubt; inactive = no such curve, though single readings can be large; an effect the other way counts as inactive or inconclusive. Potency is the fitted concentration of half-maximal effect.

SMILES | ELG1 DNA repair | NPC1 prom act | ELG1 genotox | SMN2 splice up | Rab9 promoter act | FLuc modulator
Brc1ccccc1-c1nc(-c2ccccc2)no1 | u | 27% | u | 4µM* | 3.5µM* | 0.95µM*
Fc1ccccc1CSc1nc2ccccc2[nH]1 | u | 1.8µM* | u | 5.6µM* | 1.3µM* | 2.4µM*
Cc1ccccc1-n1c(SCC(=O)Nc2ccccc2)nc2nc3c(cc2c1=O)CCCC3 | 23µM* | -1% | -10% | -27% | -8% | 4%
CN(C)c1cnn(-c2ccccc2)c(=O)c1Cl | u | 13% | 16% | 21% | 13% | u
CCN1C(=O)c2cccc3c(S(=O)(=O)Nc4nc(C)cs4)ccc1c23 | u | -1% | u | 13µM* | -2% | 1%
COc1ccc(-c2[nH]ncc2C(=O)NCc2cccc(F)c2)cc1 | x | x | x | -7% | x | 3%
Cc1ccc2[nH]c(C(=O)N/N=C/c3ccccc3C(=O)O)c(-c3ccccc3)c2c1 | u | -3% | -3% | x | -11% | u
Cn1c(CCN2CCCCC2)nc2cc(NC(=O)Nc3ccccc3)ccc21 | 18% | -2% | 13% | x | -1% | -3%
Cc1nn(CC(=O)Nc2ccc3c(c2)CCC3)c(C)c1[N+](=O)[O-] | 11% | -2% | -1% | x | -6% | 4%
O=S(=O)(/N=C(/Nc1nc2ccccc2s1)c1ccccc1)c1ccc(F)cc1 | u | 13% | 14% | x | u | 19µM*
COc1cccc2cc(C(=O)OCC(=O)NCc3ccc4c(c3)OCO4)c(=O)oc12 | u | -2% | u | x | 2% | 11µM*
COc1cccc(-c2nc(-c3ccccn3)no2)c1 | u | u | 2% | -75% | 0.11µM* | 0.34µM*
O=C(COC(=O)c1ccccc1-n1cnnn1)c1ccc(F)cc1 | u | 6% | u | x | -3% | 6µM*
COc1cc(/C=N/NC(=O)C(=O)NCc2cccnc2)ccc1O | 1% | -5% | 1% | 4% | -6% | 0%
C/C(N)=C(/C#N)C(=O)CSc1nnc(-c2ccccc2Br)o1 | u | 0.45µM* | 2.6µM* | 2.8µM* | 0.4µM* | 0.85µM*
NC(=O)NC(c1ccccc1)c1cccc2ccccc12 (stereo not given) | u | -1% | -2% | -3% | -4% | 1%
CC(=O)Nc1ccc(SC[C@H](CC(C)C)N2CCN(CC(C)C)CCC2=O)cc1 | 1% | -2% | 1% | x | -4% | -1%
COCCNc1nnc(SCC(=O)Nc2cc(-c3ccccc3)nn2-c2ccccc2)s1 | 21µM* | -2% | -4% | 23% | -1% | u
Cc1cccc2c3c([nH]c12)CCN(C)C3 | 5% | -1% | -1% | x | -9% | -2%
Cc1c(N=C2N=C(NC(=O)Nc3ccc(Cl)cc3)c3ccccc32)c(=O)n(-c2ccccc2)n1C | -4% | -18% | 3% | -12% | -10% | 0%
CC1CCN(CC2CCN(C(=O)Nc3ccc(Br)cc3F)CC2)CC1 | x | x | x | x | x | -7%
Cn1c(=O)c(-c2cc(Br)ccc2N)nc2ccccc21 | u | 18% | u | 19% | u | 24µM*
O=C(Nc1ccc([N+](=O)[O-])cn1)c1cc(-c2cccc(Cl)c2)nc2ccccc12 | -19% | -2% | -7% | 1% | -2% | -19%
CN(C)c1ccc(-c2nc3cnccn3c2Nc2ccc3c(c2)OCCO3)cc1 | u | u | 18% | x | u | 11µM*
O=C1C(C=NCc2ccccn2)=C(O)c2ccccc21 | u | 2.2µM* | u | 5.6µM* | 4µM* | 12µM*
SMILES | ELG1 DNA repair | NPC1 prom act | ELG1 genotox | SMN2 splice up | Rab9 promoter act | FLuc modulator
COc1cc(NC(=O)c2cc(Cl)ccc2Cl)ccc1NC(=O)c1cc2ccccc2o1 | x | x | x | -23% | x | 7%
CCc1ccc(NC(=O)c2onc(C)c2Cl)cc1 | u | 2.5µM* | 5.2µM* | 14µM* | 2µM* | 3.4µM*
O=C(CNc1ccccc1Cl)c1ccc(Br)cc1 | -1% | 0% | -13% | x | 1% | 17µM*
CC(C)=NOc1nc(N2CCOCC2)nc(N2CCOCC2)n1 | -1% | 0% | 1% | x | 8% | -2%
O=C(c1cc(-c2ccccc2Cl)nc2ccccc12)N1CCOCC1 | -3% | 2% | -5% | x | 3% | 2%
CCCc1ccc2oc(C(=O)NCCCN3CCOCC3)c(C)c2c1 | u | 14% | u | x | 1%[1.84 µM] | 13µM*
CCOc1cc2c(cc1OCC)C(c1ccccc1)N(c1ccccc1)C(=O)C2 (stereo not given) | -18% | -8% | -5% | -5% | -4% | 5%
Cc1cccc(-c2noc(CCC(=O)NCCc3ccccc3)n2)c1 | 1% | -5% | -2% | x | -7% | -2%
O=C(Nc1ccc(Cl)cc1)OCc1cn(-c2ccccc2)nn1 | -5% | -1% | 2% | -4% | 0% | -18%
O=C(c1cccc(C(F)(F)F)c1)C1CCCN(C(=O)CCCn2cncn2)C1 (stereo not given) | -14% | -2% | 0% | x | 1% | -16%
O=C(N/N=C/c1cccnc1)c1cc(Br)ccc1O | u | 3.2µM* | u | x | 4µM* | 4.8µM*
CCN(CC)S(=O)(=O)c1cccc(-c2nnc(-c3ccc(C)cc3)o2)c1 | u | 10% | 7% | -12% | 11% | -8%
N#Cc1ccccc1Cn1cc(/C=C/[N+](=O)[O-])c2ccccc21 | 21µM* | 1% | -7% | -65% | -9% | -18%
COc1cc(/C=C/c2nc3ccccc3c(=O)[nH]2)ccc1OC(F)F | u | 5µM* | 27% | x | u | u
Cc1cccc(-n2c(C)cc(/C=C3/C(=N)N4C(c5ccccc5)=CSC4=NC3=O)c2C)c1 | 0% | 0% | -3% | -21% | 0% | -13%
O=C(Cc1ccccc1F)Nc1nc(-c2ccc(F)cc2)cs1 | -12% | 8% | -14% | x | u | 11µM*
CCOc1ccc(S(=O)(=O)NCCC(=O)NCc2ccncc2)cc1 | 1% | 2% | -8% | x | 6% | 2%
N#C/C(=C\c1ccc(-c2ccc(C(=O)O)cc2)o1)C(=O)Nc1ccccc1C(=O)O | x | x | x | -5% | x | 13µM*
Cc1nn(-c2ccccc2)c(/N=C/c2ccccc2O)c1-c1ccccc1 | u | 2.2µM* | u | 11µM* | 2.8µM* | -15%
Cn1c2ccccc2c(=O)c2cc(C#Cc3ccsc3)ccc21 | u | u | 10% | x | 2.8µM* | 2.4µM*
O=C(NCc1ccco1)c1nc2c(nnn2Cc2ccccc2Cl)c(=O)[nH]1 | 21µM* | -20% | -8% | -56% | -22% | 0%

Bioassay records (PubChem)
